Source: PubChem BioAssay (Tox21)
Inconclusive results are not listed. Activity calls are given as the source filed them. Unless noted, the call rests on the fitted dose curve; in most records, active means well fitted curve in the direction sought with a large enough effect in the repeat runs; inconclusive means weak or mixed curves; inactive means no such curve, though single readings can be large; an effect the other way counts as inactive or inconclusive.

What was measured:
[1] = qHTS assay to identify aromatase inhibitors - cell viability counter screen (AID 743084);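 further: cells stimulated with testosterone during compound exposure; nearly all actives have a fitted effect of over 55% in size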
[2] = target: Aryl hydrocarbon receptor (Homo sapiens) (UniProt P35869); test: qHTS assay to identify small molecule that activate the aryl hydrocarbon receptor (AhR) signaling pathway (AID 743085);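 further: HG2L7.5c1 human HepG2 liver cells with stably integrated DRE-driven firefly reporter; series mostly up to about 70 µM; nearly all actives have a fitted effect of over 15% in size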
Procedure, shortened: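 Luminescence (ONE-Glo) from a dioxin-responsive-element luciferase reporter in HG2L7.5c1 HepG2 cells after 24 hr compound exposure at 37C; viability measured by CellTiter-Fluor fluorescence beforehand.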

[3] = qHTS assay to identify small molecule that activate the aryl hydrocarbon receptor (AhR) signaling pathway - cell viability counter screen (AID 743086);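 further: HepG2 liver cells carrying the AhR DRE luciferase reporter; series mostly up to about 70 µM; nearly all actives have a fitted effect of over 45% in size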
Procedure, shortened: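 HepG2-AhR-luc (HG2L7.5c1) cells, 4000/well, were preincubated 5 h at 37C, exposed to compound in qHTS format for 24 hr at 37C, then given CellTiter-Fluor for 30 min; viability was read as fluorescence in the reporter wells.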

[4] = target: Peroxisome proliferator-activated receptor gamma (Homo sapiens) (UniProt P37231); test: qHTS assay to identify small molecule agonists of the peroxisome proliferator-activated receptor gamma (PPARg) signaling pathway (AID 743094; active means well fitted activation curve with a large enough effect in the signal ratio in the repeat runs, not every such curve was filed as active; the % refers to the signal ratio)
Procedure, shortened: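 Beta-lactamase FRET fluorescence was the read-out after a 1 h room-temperature substrate step, following 17 h compound treatment at 37C of HEK293H cells expressing a UAS-driven bla reporter responsive to PPARg.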

[5] = target: Peroxisome proliferator-activated receptor gamma (Homo sapiens) (UniProt P37231); test: qHTS assay to identify small molecule antagonists of the peroxisome proliferator-activated receptor gamma (PPARg) signaling pathway (AID 743191; calls by dose curve; further: series mostly up to about 63 µM; nearly all actives have a fitted effect of over 30% in size)
Procedure, shortened: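 GeneBLAzer PPARg UAS-bla HEK293H cells carrying a UAS-driven beta-lactamase reporter were plated at 3000 cells/well, preincubated 5 h at 37C, then given compound for 17 h at 37C; LiveBLAzer B/G FRET substrate was read after 1 h at room temperature.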

[6] = qHTS assay for small molecule agonists of the antioxidant response element (ARE) signaling pathway (AID 743202; active means well fitted activation curve with a large enough effect in the signal ratio in the repeat runs, not every such curve was filed as active; the % refers to the signal ratio)
Procedure, shortened: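 Read-out: LiveBLAzer B/G FRET substrate fluorescence after 2 h at room temperature, following 16 h compound treatment at 37 C of HepG2 cells carrying an ARE-driven beta-lactamase reporter.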

[7] = qHTS assay for small molecule agonists of the antioxidant response element (ARE) signaling pathway - cell viability counter screen (AID 743203; calls by dose curve; further: nearly all actives have a fitted effect of over 55% in size)
Procedure, shortened: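 HepG2 cells carrying ARE-driven beta-lactamase; 2,000 cells/well; 5 hrs plating; compound pinned from DMSO; 16 hrs 37C/5% CO2; CellTiter-Glo added; 30 min RT; luminescence.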

[8] = qHTS assay for small molecule activators of the heat shock response signaling pathway - cell viability counter screen (AID 743209); further: nearly all actives have a fitted effect of over 50% in size
Procedure, shortened: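 Luminescence from CellTiter-Glo, added after the beta-lactamase FRET read, gave the viability signal. Cells were HSE-bla HeLa treated with DMSO-dissolved compounds for 5 h at 37 C following overnight plating.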

[9] = qHTS assay for small molecule activators of the heat shock response signaling pathway (AID 743210; active means well fitted activation curve with a large enough effect in the signal ratio in the repeat runs, with a control signal flat, not every such curve was filed as active; the % refers to the signal ratio; further: series mostly up to about 63 µM)
Procedure, shortened: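 HSE-bla HeLa cells (beta-lactamase reporter under heat shock response elements) were exposed to compounds for 5 h at 37 C, then loaded with LiveBLAzer B/G FRET substrate for 2.5 h at room temperature before fluorescence reading.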

[10] = qHTS assay to identify small molecule agonists of the peroxisome proliferator-activated receptor delta (PPARd) signaling pathway - cell viability counter screen (AID 743211); further: nearly all actives have a fitted effect of over 55% in size
Procedure, shortened: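 Viability was measured as CellTiter-Glo luminescence (30 min, room temperature) in the same wells as the beta-lactamase readout. GeneBLAzer PPARd UAS-bla HEK293H cells received compound after 5 h plating and were incubated 17 h at 37 C.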

[11] = qHTS assay to identify small molecule antagonists of the peroxisome proliferator-activated receptor delta (PPARd) signaling pathway - cell viability counter screen (AID 743213); further: nearly all actives have a fitted effect of over 50% in size
Procedure, shortened: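 Same-well viability: cells pre-incubated 5 h, dosed with compound plus 300 nM L165041, kept 17 h at 37 C, FRET substrate 2 h RT, then CellTiter-Glo 30 min RT and luminescence.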

[12] = qHTS assay to identify small molecule agonists of the farnesoid-X-receptor (FXR) signaling pathway - cell viability counter screen (AID 743218); further: nearly all actives have a fitted effect of over 45% in size
Procedure, shortened: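 HEK 293T FXR-bla cells; 5 h pre-incubation, 16 h compound exposure at 37 C; LiveBLAzer substrate 2 h RT, then CellTiter-Glo 30 min RT, luminescence.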

[13] = qHTS assay to identify small molecule antagonists of the farnesoid-X-receptor (FXR) signaling pathway - cell viability counter screen (AID 743221; active means well fitted cell-killing curve with a large enough effect in the repeat runs, not every such curve was filed as active; further: nearly all actives have a fitted effect of over 50% in size)
Procedure, shortened: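 Cytotoxicity counter screen run in the FXR-bla reporter wells: HEK 293T cells exposed to compound with 50 uM (final) chenodeoxycholic acid for 16 h, 37 C, then viability measured by CellTiter-Glo luminescence after 30 min, room temperature.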

[14] = target: Vitamin D3 receptor (Homo sapiens) (UniProt P11473); test: qHTS assay to identify small molecule agonists of the vitamin D receptor (VDR) signaling pathway (AID 743222; calls by dose curve)
Procedure, shortened: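 VDR-bla cells, 2,000/well; 4 h preincubation 37C; cpd (DMSO) 16 h; LiveBLAzer B/G substrate 2 h RT; fluorescence intensity read.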

[15] = qHTS assay to identify small molecule antagonists of the peroxisome proliferator-activated receptor gamma (PPARg) signaling pathway - cell viability counter screen (AID 743194); further: nearly all actives have a fitted effect of over 55% in size
Procedure, shortened: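 PPARg-UAS-bla HEK293H cells were plated, rested 5 h at 37 C, then treated with compounds plus rosiglitazone (50 nM final) for 17 h at 37 C; viability was then read by CellTiter-Glo luminescence after 30 min at room temperature.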

[16] = target: Peroxisome proliferator-activated receptor delta (Homo sapiens) (UniProt Q03181); test: qHTS assay to identify small molecule agonists of the peroxisome proliferator-activated receptor delta (PPARd) signaling pathway (AID 743212; calls by dose curve)
Procedure, shortened: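 GeneBLAzer PPARd UAS-bla HEK293H cells (beta-lactamase reporter under UAS control), plated and rested 5 h at 37 C, then exposed to compounds in DMSO at 37 C; LiveBLAzer B/G FRET substrate added, 2 h room temperature, fluorescence read.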

[17] = target: Peroxisome proliferator-activated receptor delta (Homo sapiens) (UniProt Q03181); test: qHTS assay to identify small molecule antagonists of the peroxisome proliferator-activated receptor delta (PPARd) signaling pathway (AID 743215; active means well fitted inhibition curve with a large enough effect in the signal ratio in the repeat runs, not every such curve was filed as active; the % refers to the signal ratio;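 further: cells stimulated with agonist L165041 at 300 nM final during compound exposure; series mostly up to about 62 µM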)
Procedure, shortened: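 Read-out is beta-lactamase FRET fluorescence, measured 2 h after substrate addition at room temperature. Beforehand, UAS-bla HEK293H cells carrying the PPARd reporter were exposed to compounds with L165041 at 300 nM final for 17 h at 37 C.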

[18] = target: Bile acid receptor (Homo sapiens) (UniProt Q96RI1); test: qHTS assay to identify small molecule agonists of the farnesoid-X-receptor (FXR) signaling pathway (AID 743220; active means well fitted activation curve with a large enough effect in the signal ratio in the repeat runs, not every such curve was filed as active; the % refers to the signal ratio)
Procedure, shortened: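 Beta-lactamase reporter under UAS control in GeneBLAzer FXR HEK 293T cells (5000/well) measured with LiveBLAzer FRET substrate after 2 h at room temperature. Compound exposure lasted 16 h at 37C.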

[19] = target: Vitamin D3 receptor (Homo sapiens) (UniProt P11473); test: qHTS assay to identify small molecule antagonists of the vitamin D receptor (VDR) signaling pathway (AID 743223; active means well fitted inhibition curve with a large enough effect in the signal ratio in the repeat runs, not every such curve was filed as active; the % refers to the signal ratio)
Procedure, shortened: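 Antagonist mode: compound added to VDR-bla cells alongside agonist 1alpha,25-dihydroxyvitamin D3 (3 nM final), incubation 16 h at 37C. Read-out is LiveBLAzer FRET fluorescence, 2 h at room temperature.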

[20] = target: Bile acid receptor (Homo sapiens) (UniProt Q96RI1); test: qHTS assay to identify small molecule antagonists of the farnesoid-X-receptor (FXR) signaling pathway (AID 743217; active means well fitted inhibition curve with a large enough effect in the signal ratio in the repeat runs, not every such curve was filed as active; the % refers to the signal ratio)
Procedure, shortened: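 HEK 293T FXR-UAS-bla, 5000 cells/well; compound + CDCA 50 uM final; 16 h, 37 °C; B/G FRET substrate 2 h RT; fluorescence.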
On the % scale 0 is the no-effect control and ±100 the full control effect.

Chain of Bile acid receptor (Homo sapiens) (Q96RI1 whole entry, looked up): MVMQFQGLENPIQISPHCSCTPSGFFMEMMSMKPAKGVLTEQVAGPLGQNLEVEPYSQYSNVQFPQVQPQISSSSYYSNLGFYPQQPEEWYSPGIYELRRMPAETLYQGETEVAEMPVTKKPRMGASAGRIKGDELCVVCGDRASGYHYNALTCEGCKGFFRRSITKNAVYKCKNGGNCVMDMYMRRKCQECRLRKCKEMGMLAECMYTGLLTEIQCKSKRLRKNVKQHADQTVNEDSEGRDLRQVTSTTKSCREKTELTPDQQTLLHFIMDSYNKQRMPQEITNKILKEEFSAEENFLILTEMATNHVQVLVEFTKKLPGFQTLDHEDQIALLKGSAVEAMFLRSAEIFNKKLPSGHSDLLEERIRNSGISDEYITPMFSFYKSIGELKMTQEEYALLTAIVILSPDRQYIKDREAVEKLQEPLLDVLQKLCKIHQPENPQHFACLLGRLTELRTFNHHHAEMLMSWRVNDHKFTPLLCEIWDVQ
Chain of Vitamin D3 receptor (Homo sapiens) (P11473 whole entry, looked up): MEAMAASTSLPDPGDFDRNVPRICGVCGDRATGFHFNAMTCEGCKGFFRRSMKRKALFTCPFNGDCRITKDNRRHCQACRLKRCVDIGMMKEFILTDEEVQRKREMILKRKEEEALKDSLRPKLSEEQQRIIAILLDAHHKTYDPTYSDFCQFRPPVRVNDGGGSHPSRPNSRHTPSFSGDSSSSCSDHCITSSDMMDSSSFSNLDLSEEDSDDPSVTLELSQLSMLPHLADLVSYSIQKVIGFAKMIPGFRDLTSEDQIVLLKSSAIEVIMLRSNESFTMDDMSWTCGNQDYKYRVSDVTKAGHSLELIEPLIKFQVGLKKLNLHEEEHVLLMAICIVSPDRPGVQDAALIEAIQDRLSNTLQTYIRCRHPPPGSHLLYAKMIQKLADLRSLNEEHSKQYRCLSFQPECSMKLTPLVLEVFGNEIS
Chain of Aryl hydrocarbon receptor (Homo sapiens) (P35869 whole entry, looked up): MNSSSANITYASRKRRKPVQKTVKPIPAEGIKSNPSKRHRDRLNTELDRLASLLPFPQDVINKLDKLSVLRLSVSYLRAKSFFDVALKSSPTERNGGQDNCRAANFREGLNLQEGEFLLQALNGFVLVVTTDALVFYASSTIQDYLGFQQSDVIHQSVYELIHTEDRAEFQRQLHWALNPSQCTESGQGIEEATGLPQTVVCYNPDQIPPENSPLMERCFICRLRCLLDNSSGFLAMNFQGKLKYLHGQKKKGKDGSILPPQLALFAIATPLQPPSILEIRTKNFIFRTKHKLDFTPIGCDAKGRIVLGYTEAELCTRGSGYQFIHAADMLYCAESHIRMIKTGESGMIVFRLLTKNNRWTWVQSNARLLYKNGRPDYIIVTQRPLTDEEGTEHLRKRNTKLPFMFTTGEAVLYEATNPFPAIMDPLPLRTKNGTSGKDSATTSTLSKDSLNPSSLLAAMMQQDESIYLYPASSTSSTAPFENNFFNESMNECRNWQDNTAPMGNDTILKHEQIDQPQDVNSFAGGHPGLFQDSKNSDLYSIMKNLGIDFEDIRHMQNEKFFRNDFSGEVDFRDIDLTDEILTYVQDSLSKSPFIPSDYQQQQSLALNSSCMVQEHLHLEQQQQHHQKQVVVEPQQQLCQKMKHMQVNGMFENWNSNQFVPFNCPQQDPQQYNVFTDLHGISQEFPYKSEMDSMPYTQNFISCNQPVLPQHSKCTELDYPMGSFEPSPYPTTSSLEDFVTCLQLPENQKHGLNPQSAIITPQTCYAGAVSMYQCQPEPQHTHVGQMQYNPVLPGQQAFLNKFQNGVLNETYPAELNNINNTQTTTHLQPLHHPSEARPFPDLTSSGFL
Chain of Peroxisome proliferator-activated receptor delta (Homo sapiens) (Q03181 whole entry, looked up): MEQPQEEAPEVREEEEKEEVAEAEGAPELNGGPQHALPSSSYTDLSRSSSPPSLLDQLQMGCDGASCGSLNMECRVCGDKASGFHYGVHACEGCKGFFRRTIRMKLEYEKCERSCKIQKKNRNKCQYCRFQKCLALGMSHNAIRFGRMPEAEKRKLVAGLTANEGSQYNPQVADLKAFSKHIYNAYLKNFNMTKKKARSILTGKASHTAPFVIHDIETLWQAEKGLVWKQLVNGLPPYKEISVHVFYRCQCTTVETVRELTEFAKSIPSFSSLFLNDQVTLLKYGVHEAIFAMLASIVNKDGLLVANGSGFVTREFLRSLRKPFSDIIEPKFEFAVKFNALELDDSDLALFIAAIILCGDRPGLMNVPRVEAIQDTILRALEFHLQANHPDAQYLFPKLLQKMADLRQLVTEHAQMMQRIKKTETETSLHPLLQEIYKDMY
Chain of Peroxisome proliferator-activated receptor gamma (Homo sapiens) (P37231 whole entry, looked up): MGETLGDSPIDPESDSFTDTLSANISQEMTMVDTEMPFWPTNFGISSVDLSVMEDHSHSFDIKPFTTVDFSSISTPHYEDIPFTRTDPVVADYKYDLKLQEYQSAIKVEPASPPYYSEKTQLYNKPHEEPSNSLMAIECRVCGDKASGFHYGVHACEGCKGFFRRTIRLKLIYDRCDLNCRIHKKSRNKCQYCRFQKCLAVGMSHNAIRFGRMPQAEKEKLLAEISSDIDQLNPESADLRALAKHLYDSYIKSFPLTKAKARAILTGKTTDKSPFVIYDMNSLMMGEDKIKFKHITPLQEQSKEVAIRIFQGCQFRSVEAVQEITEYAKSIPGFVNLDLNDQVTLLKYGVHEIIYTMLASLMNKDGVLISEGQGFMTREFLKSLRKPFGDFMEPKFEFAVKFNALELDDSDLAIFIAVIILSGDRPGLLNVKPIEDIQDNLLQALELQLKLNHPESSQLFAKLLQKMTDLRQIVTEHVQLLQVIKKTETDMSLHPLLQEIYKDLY

CCOC(=O)CCCCCCCCC(=O)OCC
inactive: Potency [1] | Potency [2] | Potency [3] | outcome [4] | Potency [5] | Potency [6] | outcome [7] | outcome [8] | outcome [9] | outcome [10] | outcome [11] | Potency [12] | outcome [13] | outcome [14]

Cc1cccc(C(=O)O)c1[N+](=O)[O-]
inactive: Potency [1] | Potency [2] | Potency [3] | outcome [4] | Potency [5] | outcome [15] | outcome [7] | outcome [8] | outcome [10] | outcome [16] | outcome [11] | outcome [17] | Potency [12] | outcome [13] | outcome [14]

CCCCCC(=O)OCC
inactive: Potency [1] | Potency [2] | Potency [3] | outcome [4] | Potency [5] | outcome [15] | outcome [8] | outcome [9] | outcome [10] | outcome [11] | Potency [12] | outcome [18] | outcome [13] | outcome [14] | outcome [19]

COC(/C=C(\C)CCC=C(C)C)OC
inactive: Potency [1] | Potency [2] | Potency [3] | outcome [4] | Potency [5] | outcome [15] | outcome [8] | outcome [9] | outcome [10] | outcome [16] | outcome [11] | outcome [17] | outcome [20] | outcome [18] | outcome [13] | outcome [14] | outcome [19]

CC(=O)OC(C(=O)c1ccccc1)c1ccccc1 (stereo unspecified)
inactive: Potency [1] | Potency [2] | Potency [3] | outcome [4] | Potency [5] | Potency [6] | outcome [7] | outcome [8] | outcome [9] | outcome [10] | outcome [16] | outcome [11] | outcome [20] | Potency [12] | outcome [18] | outcome [13]

C=CCCCCCCCCCCC
inactive: activity change, negative = cytotoxicity [1] 2.95% [at 8.47 µM] | activation [2] -0.125% [at 8.47 µM] | viability change, negative = cytotoxic [3] 0.7% [at 8.47 µM] | activation [4] -4.62% [at 7.08 µM] | ratio activity, negative = inhibition [5] 16.1% [at 5.95 µM] | activity change, negative = cytotoxicity [15] 13.8% [at 5.95 µM] | viability change, negative = cytotoxic [7] 9.33% [at 8.36 µM] | activity change, negative = cytotoxicity [8] -3.82% [at 5.95 µM] | activation [9] -0.0554% [at 5.95 µM] | activity change, negative = cytotoxicity [10] -1.9% [at 5.95 µM] | activation [16] -5.08% [at 5.95 µM] | viability change, negative = cytotoxic [12] 33.3% [at 5.95 µM] | activity change, negative = cytotoxicity [13] 11.4% [at 5.95 µM] | activation [14] -2.3% [at 6.01 µM] | activity change, negative = inhibition [19] 4.12% [at 6.95 µM]

Cc1ccccc1C(=O)N1CC/C(=N\OS(=O)(=O)O)c2ccc(Cl)cc21
inactive: Potency [1] | Potency [2] | Potency [3] | outcome [4] | Potency [5] | outcome [15] | Potency [6] | outcome [7] | outcome [8] | outcome [10] | outcome [16] | outcome [11] | Potency [12] | outcome [13] | outcome [14]

FC(F)(F)/C(=N\OCC1OCCO1)c1ccc(Cl)cc1
inactive: Potency [1] | Potency [2] | Potency [3] | outcome [4] | Potency [5] | Potency [6] | outcome [7] | outcome [8] | outcome [9] | outcome [10] | outcome [11] | Potency [12] | outcome [13] | outcome [14] | outcome [19]

CC(C)(CO)[C@@H](O)C(=O)NCCCO
inactive: Potency [1] | Potency [2] | Potency [3] | outcome [4] | Potency [5] | Potency [6] | outcome [7] | outcome [8] | outcome [9] | outcome [10] | outcome [16] | outcome [11] | outcome [17] | outcome [20] | Potency [12] | outcome [18] | outcome [13] | outcome [14] | outcome [19]
